PfHsp90 yeast 2 = inhibits growth of yeast expressing Plasmodium falciparum Hsp90. inhibition, % at 9.4 µM. hit rate 0.32% among 310,000. S. cerevisiae expressing PfHsp90, BacTiter-Glo ATP, 48 h; yeast lacking PDR1 and PDR3 efflux regulators. AID 504621;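 active = every replicate shows inhibition above about 80%, whatever the replicate mean, limit read from the data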
TIM10 inh = TIM10 yeast growth inhibition. AID 463195. hit rate 1.4% among 330,000. S. cerevisiae TIM10 strain growth, BacTiter-Glo luminescence, 24 h. inhibition, % at 10 µM;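 active = inhibition of 40% or more at the single tested concentration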;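 note: wild-type TIM10 isogenic control strain grown at permissive 25 °C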
tim10-1 inh = tim10-1 yeast growth inhibition; S. cerevisiae tim10-1 ts strain growth, BacTiter-Glo, 24 h; inhibition, % at 20 µM; hit rate 2.2% among 330,000;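 active = inhibition of at least 40%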;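 note: mutant grown at 25 °C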
tim23-1 inh = tim23-1 yeast growth inhibition | S. cerevisiae tim23-1 growth, BacTiter-Glo luminescence, 24 h | inhibition, % at 20 µM | hit rate 1.3% among 330,000 | AID 463212;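 active = growth inhibition of the mutant yeast at or above 50%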;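 note: temperature-sensitive mutant grown at 25 °C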
V-ATPase pH = alters yeast V-ATPase proton transport; hit rate 0.37% among 350,000; S. cerevisiae, pHLuorin cytosolic pH fluorescence; response, % at 10 µM; AID 504577; in the data active = response mostly above about 7.3%, no sharp cut-off; inactive = mostly below about 5.4%; note: actives read high
tim23-1 conf = confirmation of tim23-1 mutant yeast growth inhibitors | hit rate 83% among 4,400 | shares compounds with tim23-1 inh | S. cerevisiae tim23-1 growth, BacTiter-Glo luminescence, 24 h | inhibition, % at 20 µM | AID 463218;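 active = inhibition above about 39% in either of two replicate wells at 20 µM, limit read from the data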;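 note: temperature-sensitive tim23-1 mutant grown at 25 °C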
Of the large screens only hits and unclear results are named; the others gave an inactive call (follow-up assays come after a bar, where shown). A selection: hits, their analogues and other compounds. The true share with any hit is near 3.7%.

O=C(Nc1ccc(N2CCN(C(=O)c3cccs3)CC2)cc1)c1ccc(Br)o1	tim23-1 inh 55 | tim23-1 conf 54
CCC(CC)CN1CCN=C1N(C)C	none
CC(=O)N1c2ccc(S(=O)(=O)N3CCC(C(=O)Nc4cccc(C(F)(F)F)c4)CC3)cc2CC1C (stereo not given)	none
CC1(c2ccc(OC(F)F)cc2)NC(=O)N(CC(=O)Nc2ccc(OC(F)F)cc2)C1=O (stereo not given)	none
O=[N+]([O-])c1ccc2c(c1N1CCCCC1)=NC1(CCCCC1)[N+]=2[O-]	tim23-1 inh 54 | tim23-1 conf 42
COc1cc(NC(=O)c2ccc(S(=O)(=O)N(C)c3ccccc3OC)cc2)cc(OC)c1	none
COc1ccc2c(c1)NC(c1ccc(N(C)C)cc1)c1cccn1-2 (stereo not given)	tim23-1 inh 56 | tim23-1 conf 61
O=C(CCl)Nc1cn(-c2ccccc2)nc1-c1ccccc1	tim23-1 inh 60 | tim23-1 conf inactive
CCC(Oc1ccccc1OC)C(=O)N1CC(=O)Nc2ccccc21 (stereo not given)	none
O=S(=O)(Nc1cccc(-c2nc3cccnc3s2)c1)c1ccc2c(c1)OCCO2	tim23-1 inh 58 | tim23-1 conf 52
COc1ccc(CNC(=O)C2CCN(S(=O)(=O)c3c(C)noc3/C=C/N(C)C)CC2)cc1	none
Cc1ccc2c(c1)C(=O)C(=O)N2CC(=O)OC(C)C	none
O=C(NOC(=O)c1ccccc1)c1ccccc1	tim23-1 inh 64 | tim23-1 conf inactive
O=C1C=C(c2ccc3[nH]ccc3c2)CCC1	none
COc1ccccc1CNC(=O)CCCn1nc(C)c2c(C)n(-c3ccccc3)nc2c1=O	none
O=C(CN1C(=O)S/C(=C/c2ccncc2)C1=O)Nc1ccccc1	tim23-1 inh 53 | tim23-1 conf 51
O=c1cc(-c2cccc(Br)c2)nc(-c2ccccc2F)o1	tim23-1 inh 63 | tim23-1 conf 57
COc1c(O)c(=O)n2c3ccccc3c3ccnc1c32	tim23-1 inh 62 | tim23-1 conf 78
COc1ccc(N=C2S/C(=C\c3ccc(Cl)c([N+](=O)[O-])c3)C(=O)N2CCN(C)C)cc1	tim23-1 inh 60 | tim23-1 conf inactive
Cc1ccccc1NC(=O)c1ccccc1NC(=O)c1cccs1	none
CCN1C(=O)[C@@H]2[C@@H](c3ccc(-c4ccc(F)cc4)cc3)N3CCCC[C@@]3(C(=O)OC)[C@@H]2C1=O	none
COC(=O)[C@H](CCSC)NC(=O)Nc1ccc(S(N)(=O)=O)cc1	none
COc1ccc(/C=C/C(=O)c2ccoc2)cc1	none
Cc1ccc(OCCN2C(=O)C(=O)c3cc(C)ccc32)cc1	tim23-1 inh 57 | tim23-1 conf 53
S=C(Nc1ccc2nsnc2c1)N1CCCCCC1	tim23-1 inh 55 | tim23-1 conf 40
COc1cc(C(=O)COC(=O)C2CCCCC2)cc(OC)c1OC	none
O=S(=O)(NCc1cccs1)c1ccccc1Cl	none
Cc1ncsc1CCOC(=O)c1ccc(N2CCOCC2)c([N+](=O)[O-])c1	none
N#Cc1c(-c2ccccc2)cc(-c2ccc(O)cc2)nc1N	tim23-1 inh 54 | tim23-1 conf 57
Cc1ccsc1CN(C)CC(=O)Nc1ccccc1C(=O)NC1CC1	none (no result: PfHsp90 yeast 2)
CCOc1ccc(NS(=O)(=O)c2cccs2)cc1S(=O)(=O)N1CCCC1	none (no result: PfHsp90 yeast 2, TIM10 inh, tim10-1 inh, tim23-1 inh)
CCCc1nc2oc3c(NCC4CCCO4)ncnc3c2c2c1COC(C)(C)C2 (stereo not given)	none
CC(C)OC(=O)c1cccnc1SCc1cc(=O)n2ccccc2n1	tim23-1 inh 65 | tim23-1 conf 44
Cc1ccccc1-c1nc(SCc2ccccn2)c2c(=O)n(C)c(=O)n(C)c2n1	none
O=C(N/C(=C/c1ccc(Br)cc1)C(=O)N1CCOCC1)c1ccco1	none
O=C1OC(c2ccccc2)=NC12CC2c1ccc(Cl)cc1 (stereo not given)	tim23-1 inh 56 | tim23-1 conf inactive
CCCn1nc(NC(=O)C2CCCO2)c2cc3cccc(C)c3nc21 (stereo not given)	tim23-1 inh 52 | tim23-1 conf 43
CNC(=O)[C@@]1(Cc2ccccc2)C=C[C@@H](C)N1C(=O)OC	none
C/C(CCc1oc2c(Br)cc(Br)cc2c1-c1ccc(C)o1)=N\O	tim23-1 inh 58 | tim23-1 conf inactive
O=C1NC(=Nc2ccccc2Cl)S/C1=C\c1cccc([N+](=O)[O-])c1	PfHsp90 yeast 2 inconclusive, tim23-1 inh 55 | tim23-1 conf 63
COc1ccc(C(=O)C(C)OC(=O)C2CC3CCCC(C2)C3=O)cc1 (stereo not given)	none (no result: PfHsp90 yeast 2, TIM10 inh, tim10-1 inh, tim23-1 inh)
O=C(CCN1C(=O)/C(=C\c2ccccc2)SC1=S)N1CCOCC1	none
COc1cc(OC)c(C(=O)Nc2cc(S(=O)(=O)N3CCOCC3)ccc2N2CCOCC2)cc1OC	none (no result: PfHsp90 yeast 2, TIM10 inh, tim10-1 inh, tim23-1 inh)
FC(F)(F)c1nnc2ccc(Sc3ccccn3)nn12	none
CCOc1ccc(C(C)=O)cc1N1C(=O)C2C3C=CC(C3)C2C1=O (stereo not given)	none (no result: PfHsp90 yeast 2)
COc1ccc(CCn2c(C(C)C)nc3oc4ccccc4c(=O)c3c2=O)cc1	tim23-1 inh 51 | tim23-1 conf 41
COc1cc(OC)cc(-c2c(C#Cc3ccsc3)c3cc(-c4ccc(CN5CCOCC5)cc4)ccc3n2C)c1	none
O=C(CC(=O)c1ccccc1O)c1ccc(F)cc1	tim23-1 inh 61 (no result: PfHsp90 yeast 2) | tim23-1 conf 57
Cc1cccc(NC(=S)NCc2ccc(F)cc2)c1C	none
Cn1nc(-c2ccccc2F)c2cc(C(=O)Nc3ccc4c(c3)OCCO4)sc21	tim23-1 inh 54 | tim23-1 conf 55
Cc1cccc(-n2c(CCn3nc(C)c([N+](=O)[O-])c3C)n[nH]c2=S)c1	none
Cc1ccc(Cl)cc1N1C(=O)CC(Sc2ccccc2N)C1=O (stereo not given)	none (no result: PfHsp90 yeast 2, TIM10 inh, tim10-1 inh, tim23-1 inh)
Cc1cc(Nc2ccccc2)nc2cc(O)ccc12	tim23-1 inh 65 | tim23-1 conf inactive
COc1cccc(OCc2cc(C(=O)NC3CCOCC3)no2)c1	none
CC(C)c1nc(SCC(=O)N2CCCC2)c2c(=O)n(C)c(=O)n(C)c2n1	none
COC(=O)C1=C(C)N(Cc2ccccc2)C(=S)N[C@H]1c1cccc(F)c1	tim23-1 inh 52 | tim23-1 conf inactive
O=C(COc1ccccc1F)Nc1nnc(C2CCCC2)s1	none
COc1ccc(-c2c(C)nn3c(N4CCCCCC4)cc(C)nc23)cc1OC	tim23-1 inh 54 | tim23-1 conf 57
O=c1c2ccccc2nc2c3ccccc3cnn12	tim23-1 inh 55 | tim23-1 conf 64
COc1ccc(Br)cc1-c1nc(CCl)cs1	tim23-1 inh 51 | tim23-1 conf 57
Cc1ccccc1C(=O)N[C@H](C(=O)OCC(=O)NC1CC1)C(C)C	none
COc1cccc(C2=NN(C(=O)c3ccco3)C(c3ccco3)C2)c1 (stereo not given)	tim23-1 inh 52 | tim23-1 conf 41
Cc1ccc(NCC(=O)N/N=C\c2ccc([N+](=O)[O-])o2)cc1	tim23-1 inh 55 | tim23-1 conf 41
